TWEAK-Fn14 inh – inhibitors of TWEAK-Fn14 interaction signaling; inhibition, % at 10 µM; TWEAK-stimulated Fn14 reporter cells, luciferase luminescence, 8 h; hit rate 2% among 360,000; in the data active = inhibition above about 50%
LGR2 antag – Drosophila LGR2 receptor signaling inhibition. HEK293 LGR2, CRE-luciferase, bursicon-stimulated, 4 h. inhibition, % at 9.99 µM. hit rate 0.35% among 380,000. AID 720647;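 active = drop in luminescence signal, shown as inhibition above about 50% in the replicate tests, limit read from the data, passing the limit was not always enough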;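 also: agonist challenge used bursicon conditioned medium at about half maximal strength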
TRPM1 prom inh – reduces MITF-dependent TRPM1 promoter luciferase signal. SK-MEL-5 TRPM1 promoter luciferase, 24 h. inhibition, % at 12.5 µM. hit rate 0.83% among 330,000;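 active = mean inhibition across replicates of 60% or more, whatever share of single replicates reaches that level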
MITF TRPM1 HTS – activators of MITF-driven TRPM1 promoter activity in SK-MEL-5 cells; SK-MEL-5 TRPM1-promoter luciferase, 24 h; % of positive control, neutral wells = 0; activation, % at 12.5 µM; hit rate 0.75% among 300,000; AID 588334;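 active = mean activation of at least 80% with every replicate also reaching 80%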;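 also: 0% = neutral control wells and 100% = parthenolide positive control wells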
EBV LMP1 NFkB – inhibitors of Epstein-Barr LMP1-induced NF-kappaB reporter. LMP1-induced NF-kappaB luciferase reporter cells, luminescence. inhibition, % at 12.5 µM. hit rate 0.69% among 350,000. AID 504558; in the data active = inhibition above about 41%;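 also: 0% = neutral control wells and 100% = reference inhibitor control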
TROY NFkB inh – blocks TROY-dependent signaling in reporter cells; inhibition, % at 10 µM; hit rate 0.98% among 360,000; Q293 LMP1-TROYcd NF-kB luciferase reporter, 4 h; AID 1347056;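 active = compounds whose plate-normalised and pattern-corrected inhibition of the luciferase reporter signal at the single screening dose is 50% or more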
* hit, by the source's call. An excerpt weighted towards active compounds, which were near 3% of everything screened.

Results for COc1cc(NC(=O)c2cc3cccc(OC)c3o2)cc(C(=O)Nc2cccc(C(F)(F)F)c2)c1 ?
TWEAK-Fn14 inh: 57*; LGR2 antag: 22; TRPM1 prom inh: 51; MITF TRPM1 HTS: -49; EBV LMP1 NFkB: 13; TROY NFkB inh: 16

How did CCN(CC)S(=O)(=O)c1ccc(C(=O)N2CCN(c3ncccn3)CC2)cc1 do in these assays?
TWEAK-Fn14 inh: 8; LGR2 antag: -4; TRPM1 prom inh: 3; MITF TRPM1 HTS: -4; EBV LMP1 NFkB: -2; TROY NFkB inh: 0

How did COc1cccc2c1C(=O)c1c(O)c3c(c(O)c1C2=O)C[C@@](O)(C(=O)CO)C[C@@H]3O[C@H]1C[C@H](N)[C@H](O)[C@H](C)O1 do in these assays?
TWEAK-Fn14 inh: 87*; TRPM1 prom inh: 87*; MITF TRPM1 HTS: -86; EBV LMP1 NFkB: 84*; TROY NFkB inh: 5

What do the screens show for `CC(C)c1ccc(/C=N/NC(=O)c2ccccn2)cc1`?
TWEAK-Fn14 inh: 77*; LGR2 antag: 75*; TRPM1 prom inh: -4; EBV LMP1 NFkB: 30; TROY NFkB inh: 46

Results for Cc1ccccc1-n1nnnc1Sc1nnnn1-c1ccccc1 ?
TWEAK-Fn14 inh: 88*; TRPM1 prom inh: 78*; MITF TRPM1 HTS: -79; EBV LMP1 NFkB: 55*; TROY NFkB inh: 44

How did COc1ccc(CN=C(Nc2ccccc2)SC2CC(=O)NC2=O)cc1 (centres undefined) do in these assays?
TWEAK-Fn14 inh: 7; LGR2 antag: -6; TRPM1 prom inh: -9; MITF TRPM1 HTS: 12; EBV LMP1 NFkB: -4; TROY NFkB inh: -3

Results for CC(C)(CNC(=S)NCCc1ccccc1)CNC(=S)NCCc1ccccc1 ?
TWEAK-Fn14 inh: 56*; LGR2 antag: 33; TRPM1 prom inh: 7; MITF TRPM1 HTS: -4; EBV LMP1 NFkB: -16; TROY NFkB inh: 38

How did O=C(COc1ccc2ccccc2c1)NCCNC(=O)COc1ccc2ccccc2c1 do in these assays?
TWEAK-Fn14 inh: -13; TRPM1 prom inh: 14; MITF TRPM1 HTS: -13; EBV LMP1 NFkB: 54*; TROY NFkB inh: -4

What do the screens show for `CC(C)NC(=O)N(C)C[C@@H]1Oc2c(NC(=O)C3CCCCC3)cccc2C(=O)N([C@@H](C)CO)C[C@H]1C`?
LGR2 antag: -3

What do the screens show for `O=C(Nc1ccc(/C=C/c2nc3ccccc3o2)cc1)c1c(F)cccc1F`?
TWEAK-Fn14 inh: 38; TRPM1 prom inh: -17; MITF TRPM1 HTS: 18; EBV LMP1 NFkB: -22; TROY NFkB inh: 59*

What do the screens show for `O=C(/C=C/c1ccccc1)C1C(=O)c2ccccc2C1=O`?
TWEAK-Fn14 inh: 28; LGR2 antag: -1; TRPM1 prom inh: 0; MITF TRPM1 HTS: -5; EBV LMP1 NFkB: 34; TROY NFkB inh: -30

What do the screens show for `CCOc1ccc2[nH]c3c(N4CCc5ccccc5C4)ncnc3c2c1`?
TWEAK-Fn14 inh: 27; TROY NFkB inh: 13

What do the screens show for `O=C(CN1CCN(c2ncc(C(F)(F)F)cc2Cl)CC1)NCCNc1ncc(C(F)(F)F)cc1Cl`?
TWEAK-Fn14 inh: 76*; TRPM1 prom inh: 11; MITF TRPM1 HTS: -11; EBV LMP1 NFkB: 2

Results for CC[C@H]1OC(=O)[C@H](C)[C@@H](O[C@H]2C[C@@](C)(OC)[C@@H](O)[C@H](C)O2)[C@H](C)[C@@H](O[C@@H]2O[C@H](C)C[C@H](N(C)C)[C@H]2O)[C@](C)(O)C[C@@H](C)C(=NOCOCCOC)[C@H](C)[C@@H](O)[C@]1(C)O ?
TWEAK-Fn14 inh: -6; LGR2 antag: 11; TRPM1 prom inh: 6; MITF TRPM1 HTS: -6; EBV LMP1 NFkB: 54*; TROY NFkB inh: 0

How did C[C@@H]1CN([C@H](C)CO)C(=O)c2cc(C3=CCCC3)cnc2O[C@H]1CN(C)Cc1ccccn1 do in these assays?
LGR2 antag: 11

Results for CC(Sc1n[nH]c(N)n1)C(=O)C12CC3CC(CC(C3)C1)C2 (centres undefined) ?
TWEAK-Fn14 inh: -10; LGR2 antag: -8; TRPM1 prom inh: -1; MITF TRPM1 HTS: -1; EBV LMP1 NFkB: 4; TROY NFkB inh: 7

What do the screens show for `COc1cccc(NC(=O)c2cccc(C(=O)Nc3cccc(OC)c3)c2)c1`?
TWEAK-Fn14 inh: -24; LGR2 antag: 6; TRPM1 prom inh: 10; EBV LMP1 NFkB: 22; TROY NFkB inh: -9

What do the screens show for `COc1cc2c(cc1OC)C(c1ccc(-c3ccccc3Cl)o1)=NCC2`?
TWEAK-Fn14 inh: 38; LGR2 antag: inconclusive; TRPM1 prom inh: 10; MITF TRPM1 HTS: -9; EBV LMP1 NFkB: 51*; TROY NFkB inh: 12

What do the screens show for `CC(Oc1ccc(Cl)cc1Cl)C(=O)N(Cc1ccco1)C1CCS(=O)(=O)C1` (centres undefined)?
TWEAK-Fn14 inh: 83*; TRPM1 prom inh: 10; MITF TRPM1 HTS: -8; EBV LMP1 NFkB: -1

How did O=C(NCc1ccc(OC(F)(F)F)cc1)C1CC(c2c(Cl)cccc2Cl)=NO1 (centres undefined) do in these assays?
TWEAK-Fn14 inh: -4; LGR2 antag: -20; EBV LMP1 NFkB: 41*; TROY NFkB inh: -4

How did CC(C)(C)c1ccc(NC(=O)c2ccccc2)c([N+](=O)[O-])c1 do in these assays?
TWEAK-Fn14 inh: 30; TRPM1 prom inh: -60; MITF TRPM1 HTS: 60; EBV LMP1 NFkB: -75; TROY NFkB inh: 58*

What do the screens show for `CC(C)C#Cc1cnc2c(c1)C(=O)N([C@H](C)CO)C[C@H](C)[C@H](CN(C)C(=O)c1cnccn1)O2`?
LGR2 antag: 0

How did COCC(=O)Nc1c(C(=O)Nc2ccc3c(c2)OCCO3)oc2ccccc12 do in these assays?
TWEAK-Fn14 inh: 17; LGR2 antag: -51; TRPM1 prom inh: -93; MITF TRPM1 HTS: 92*; EBV LMP1 NFkB: -33; TROY NFkB inh: -48

What do the screens show for `O=c1oc2ccccc2cc1-c1nc2c(s1)CCCC2`?
TWEAK-Fn14 inh: 84*; LGR2 antag: 43; TRPM1 prom inh: 16; MITF TRPM1 HTS: -18; EBV LMP1 NFkB: 32; TROY NFkB inh: 66*

How did COc1ccccc1N1CCN(C(=O)c2oc3ccccc3c2C)CC1 do in these assays?
TWEAK-Fn14 inh: 31; TRPM1 prom inh: 36; MITF TRPM1 HTS: -35; EBV LMP1 NFkB: 0; TROY NFkB inh: 11

How did COc1ccc(Cl)cc1NC(=O)CN(C)S(=O)(=O)c1cccs1 do in these assays?
TWEAK-Fn14 inh: -4; LGR2 antag: -3; TRPM1 prom inh: 10; MITF TRPM1 HTS: -9; EBV LMP1 NFkB: 47*; TROY NFkB inh: -18

How did Cc1ccc(C(=O)Nc2cccc(C(F)(F)F)c2)cc1NC(=O)c1c[nH]c2cc(C(F)(F)F)ccc2c1=O do in these assays?
TWEAK-Fn14 inh: -3; LGR2 antag: -1; TRPM1 prom inh: 1; MITF TRPM1 HTS: 1; EBV LMP1 NFkB: -2; TROY NFkB inh: -12

What do the screens show for `Cc1nc2ccccc2c2oc(C(=O)N3CC(C)CC(C)C3)cc12` (centres undefined)?
TWEAK-Fn14 inh: -8; LGR2 antag: -12; TRPM1 prom inh: 9; MITF TRPM1 HTS: -8; EBV LMP1 NFkB: -1; TROY NFkB inh: -10

What do the screens show for `CC(C)NC(=O)Nc1ccc2c(c1)C(=O)N([C@H](C)CO)C[C@H](C)[C@@H](CN(C)S(C)(=O)=O)OCCCC[C@H](C)O2`?
LGR2 antag: 15

Results for CCOc1ccc(S(=O)(=O)N2CCC(C(=O)NCCc3ccc(OC)c(OC)c3)CC2)cc1 ?
TWEAK-Fn14 inh: 0; LGR2 antag: 7; TRPM1 prom inh: 5; MITF TRPM1 HTS: -1; EBV LMP1 NFkB: -3; TROY NFkB inh: -13

Results for CCCC(=O)N(C1CC(C)C(C#N)(C#N)C1(C#N)C#N)N(C)C (centres undefined) ?
TWEAK-Fn14 inh: 5; LGR2 antag: -19; TRPM1 prom inh: 83*; EBV LMP1 NFkB: 28; TROY NFkB inh: 28
